A selection: hits, their analogues and other compounds. The true share with any hit is near 15%.
Pf growth 48h: inhibits P. falciparum growth in the first generation, 48 h. P. falciparum luciferase growth in erythrocytes, 48 h. Potency, µM (doses to about 28.7 µM), without a hit: top-dose activity change, negative = inhibition, most hits filed as inhibitors. actives 5.9% (n = 310,000). AID 504832; note: potency is the fitted concentration of half-maximal effect; % is set by controls: 0 for no effect and ±100 for the full control effect
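Cell-based growth assay: transgenic P. falciparum expressing firefly luciferase, cultured in red cells within RPMI 1640 containing 0.5% w/v Albumax, 24 mM bicarbonate and gentamycin. A drop in luciferase activity indicates inhibition.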
HCMV antiviral: blocks human cytomegalovirus replication; HFF cells, HCMV-luciferase reporter, 72 h; stronger effect = lower value; activity change, negative = inhibition, % at 57.5 µM; actives 4.5% (n = 410,000); in the data active = activity change below about -60%; inconclusive = no clear call, values can overlap the other calls; inactive = above about -39%; note: % is set by controls: 0 for no effect and ±100 for the full control effect
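Cell-based, HFFs, 1000 cells/well, 16 h 37C; cpds in DMSO + HCMV-luc, MOI 1 PFU/cell; 72 h 37C; OneGlo luminescence after 5 min RT; norm. to buffer vs Salinomycin 10uM.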
HCV inhibitor: inhibitors of hepatitis C virus infection; Huh7.5.1 HCVcc-Cre infection, luciferase reporter, 44 h; Potency, µM (series often up to 41.8 µM), without a hit: at the highest dose activity change, negative = inhibition, usual class: inhibitors; actives 3.4% (n = 340,000); AID 651820; note: potency is the fitted concentration of half-maximal effect; % is set by controls: 0 for no effect and ±100 for the full control effect
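Infectious HCV cell culture screen: compound-treated cells (1,000/well, pre-plated 4 h) are infected with HCVcc-Cre at roughly 0.5 moi and grown 44 h. Infection is quantified by luciferase signal after 15 min substrate incubation at room temperature.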
Pf growth 96h: inhibits malaria parasite growth, 96 h. actives 6.9% (n = 320,000). AID 504834. Potency, µM (top dose mostly 28.7 µM), without a hit: top-dose activity change, negative = inhibition, most hits filed as inhibitors. P. falciparum luciferase reporter growth, 96 h; note: potency is the fitted concentration of half-maximal effect; % is set by controls: 0 for no effect and ±100 for the full control effect
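Two-generation exposure (96 h) targets delayed-death phenotype. Reporter parasites carrying integrated firefly luciferase, in red cells at 2% hematocrit and 0.05% parasitemia final, kept at 37 C, 5% CO2; luminescence loss indicates inhibition.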
Sm TGR block: inhibitors of Schistosoma mansoni thioredoxin glutathione reductase; AID 485364; actives 3% (n = 360,000); Potency, µM (series often up to 114 µM), without a hit: at the highest dose activity change, negative = inhibition, actives largely listed as inhibitors; Q962Y6; purified TGR, DTNB reduction, TNB absorbance 405 nm; note: potency is the fitted concentration of half-maximal effect; % is set by controls: 0 for no effect and ±100 for the full control effect; nearly all actives have a fitted effect of over 60% in size
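Kinetic colorimetric format: TGR-catalysed, NADPH-driven DTNB reduction monitored via TNB absorbance. Enzyme dispensed at 20 nM; compound exposure 15 min at room temperature before reaction start.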
SARS PLpro yeast: inhibitors of SARS-CoV papain-like protease in yeast; S. cerevisiae expressing SARS-CoV PLpro, growth rescue; Potency, µM (top dose mostly 32.9 µM), without a hit: at the highest dose activity, positive = growth rescue, usual class: activators; actives 0.19% (n = 330,000); AID 485353; calls by dose curve; note: potency is the fitted concentration of half-maximal effect; 0% is about no effect; nearly all actives have a fitted effect of over 55% in size
Active calls of the source: *; ? = inconclusive; . = no result given; [ ] = remark or other dose. Unless noted, calls come from the whole dose curve; as a rule, active = well fitted curve in the direction sought with a large enough effect; inconclusive = small, poorly fitted or top-dose-only effect, or another doubt; inactive = no such curve, though single readings can be large; an effect the other way counts as inactive or inconclusive.

SMILES	Pf growth 48h	HCMV antiviral	HCV inhibitor	Pf growth 96h	Sm TGR block	SARS PLpro yeast
Cc1ccc(S(=O)(=O)NC(CC(C)C)C(=O)N2CCOCCOCCOCC2)cc1 (stereo not given)	-12%	34	-4%	-6%	-12%	0%
COc1ccc(CCNC(=O)c2cc3c(=O)n(C)c4cc(Cl)ccc4c3s2)cc1OC	.	-24	.	.	12%	.
Cc1cc(C)c2c(=O)[nH][nH]c2n1	.	1	28%	.	.	.
CCc1ccc(S(=O)(=O)/N=C2\C=C(NS(=O)(=O)c3ccccc3)C(=O)c3ccccc32)cc1	30%	-36	-27%	-10%	?	-8%
Cc1cc(NC(=O)CSc2nnc(C3COc4ccccc4O3)n2C)no1 (stereo not given)	3%	-78*	11%	0%	-3%	-3%
COc1ccc(C(=O)CC(=O)C(=O)Nc2cc(C)ccc2C)cc1	.	23	-8%	9.3µM*	-2%	1%
CCCCN1C(=O)C(CC(=O)NCCc2ccccn2)CC(C(=O)N(CC)CC)=C1C (stereo not given)	.	-17	.	.	.	.
CC(=O)N1CCN(C2=NC(=O)/C(=C/c3ccc(OS(=O)(=O)c4ccccc4)cc3)S2)CC1	?	-70*	-5%	?	-18%	17%
O=[N+]([O-])c1cc2cccnc2c2ncccc12	4.7µM*	-97*	?	9.3µM*	-11%	-3%
O=C(Nc1ccccc1)N1CC2CC(C1)c1cccc(=O)n1C2 (stereo not given)	13%	3	-1%	-4%	-10%	0%
COC(=O)c1ccc(NC(=S)N(Cc2cccnc2)Cc2ccco2)cc1	?	?	-13%	?	?	-7%
CCN(C(=O)CSc1cc(C)c2cccc(C)c2n1)C1CCS(=O)(=O)C1 (stereo not given)	0%	43	?	-25%	10%	2%
CC(C)CC(=O)N1CCN(S(=O)(=O)c2ccc(C3CCCCC3)cc2)CC1	?	-28	11µM*	5%	-1%	5%
COc1ccc2c(c1)sc(=N)n2C	?	?	-5%	3.7µM*	0%	-9%
CCOc1ccc(N(CC(=O)NCc2ccc(OC)cc2)S(C)(=O)=O)cc1	59%	73	-8%	182%	5%	1%
O=C(CSc1nnc(CNC(=O)c2cccs2)o1)Nc1ccccc1C(F)(F)F	16%	-24	17%	?	-4%	1%
COc1ccccc1CN1CCC(CNS(=O)(=O)c2cc(-c3onc(C)c3C)ccc2OC)CC1	12µM*	21	10µM*	?	3%	2%
Nc1c(C(=O)c2ccccc2)sc2nsc(SCCN3CCCC3)c12	?	-91*	?	?	40µM*	-4%
COc1cc(/C=C/c2ccccc2)cc(OC)c1	.	46	?	.	.	.
COc1ccc(-n2nc(C(=O)Nc3ccc(C(C)=O)cc3)nc2-c2ccccc2)cc1	.	-3	.	.	-3%	.
COc1ccc(CNC(=O)Cn2c(-c3ccccc3)cc(C(C)=O)c2C)cc1OC	.	10	.	.	-2%	.
O=C(NCc1nc2ccccc2[nH]1)C1=C[C@H](c2ccccc2)C[C@H](OCc2ccc(CO)cc2)O1	1µM*	7	?	1.7µM*	-14%	1%
Cc1nn(C)c(Oc2ccccc2)c1CCNS(=O)(=O)c1ccc(Cl)cc1	?	-75*	10µM*	?	4%	-3%
Cc1cc(C)nc(SCC(=O)NC2CCCCC2C)n1 (stereo not given)	-8%	2	6%	10%	-7%	2%
CC(=O)Nc1ccc(N2C(=O)c3ccc(S(=O)(=O)c4ccc(C(=O)O)cc4)cc3C2=O)cc1	12µM*	-21	13%	0%	-4%	-4%
SMILES	Pf growth 48h	HCMV antiviral	HCV inhibitor	Pf growth 96h	Sm TGR block	SARS PLpro yeast
O=[N+]([O-])c1ccc(-c2nc(Nc3cccc(O)c3)c3ccccc3n2)cc1	?	-10	6.3µM*	98%	-3%	0%
Cc1ccc(N2CCN(C(=O)c3cccs3)CC2)cc1C	33%	-8	22%	-18%	35µM*	-2%
O=C(N=Nc1c(O)[nH]c2ccccc12)c1cccc(S(=O)(=O)Nc2ccccc2Cl)c1	-27%	-72*	8%	-6%	6%	1%
CCCCn1c(SCC(=O)N2CCC(C)CC2)nc2ccsc2c1=O	12µM*	?	-27%	-44%	-8%	2%
COc1cc([C@H]2c3c(cc(OC)c(O)c3OC)C[C@@H](CO)[C@@H]2CO[C@@H]2O[C@H](CO)[C@@H](O)[C@H](O)[C@H]2O)cc(OC)c1O	11%	16	10%	46%	3%	-7%
Cn1c(=S)[nH]c2sc3c(c2c1=O)CCC(C(C)(C)C)C3 (stereo not given)	.	-95*	.	?	?	-3%
CC1CCCN(CCCNC(=O)c2ccc3c(c2)N(Cc2cccc(Cl)c2)C(=O)c2ccccc2S3=O)C1 (stereo not given)	.	-81*	.	.	.	.
Cc1nc2c(ccc3nc(NC(=O)Cc4cccc5ccccc45)sc32)s1	?	-16	?	?	-22%	-10%
C=CCNC(=S)Nc1cccc(NC(=S)NCC=C)c1	13µM*	?	4%	?	?	15%
CN(c1ccccc1)S(=O)(=O)c1cccc(C(=O)Nc2nn[nH]n2)c1	33%	0	-3%	27%	4%	1%
COCCNC(=S)N/N=C/c1ccccc1C(=O)O	.	-5	16%	22%	0%	-2%
COc1ccc(C(C(=O)NC2CCCC2)N(C(=O)c2ccoc2C)c2ccc(C)cc2)cc1 (stereo not given)	10µM*	?	-12%	?	1%	-10%
Cc1[nH]c2ccccc2c1CCN(Cc1cccnc1)C(=S)NC(C)(C)C	11%[0.00184 µM]	-14	-13%	13µM*	?	1%
CC(CNC(=O)C1CCN(C(=O)N2CCOc3ccc(Cl)cc32)CC1)c1ccccc1 (stereo not given)	.	0	.	.	-7%	.
CC(=O)Nc1sc2c(c1C(c1ccccc1Cl)N1CCN(CCO)CC1)CCCC2 (stereo not given)	?	-24	11µM*	?	-7%	0%
CCC(=O)N(C)CCc1cc2c(c(OC)c1/C=N/NC(=O)c1ccc(Br)cc1)OCO2	16%	-17	1%	40%	6%	-12%
CCCCn1c(=O)[nH]c(=O)c2c1nc(-c1ccc(OC)c(Br)c1)n2CC(C)C	?	20	10µM*	2.1µM*	6%	-14%
C/C=C/C(=O)Nc1cccc(C2=NOC3(C2)C[C@H](C(N)=O)N(C(=O)c2ccccc2C(=O)c2ccccc2)C3)c1 (stereo not given in full)	9.3µM*	.	.	12µM*	-14%	0%
CC1CCN(C(=O)CN2c3ccc(C(C)C)cc3-c3ccccc3S2(=O)=O)CC1	.	24	.	.	-2%	.
